Source: the supplement of paper PMC13380429

System: Vero E6 infected with SARS-CoV-2
Assay: inhibition of SARS-CoV-2 cytopathic effect; higher = more antiviral protection, active = above 15
Conditions: 48 h

Measured: inhibition of SARS-CoV-2 cytopathic effect

CCOC(=O)CC(=O)N1CCSC1COc1ccccc1OC (stereo not given) [moguisteine]
inactive: 1 nM -0.34% | 8.33 nM 0.03% | 100 nM -3.76% | 833.33 nM -0.38% | 10000 nM 0.52%

C=C1/C(=C\C=C2/CCC[C@]3(C)[C@@H]([C@H](C)/C=C/C=C/C(O)(CC)CC)CC[C@@H]23)C[C@@H](O)C[C@@H]1O [seocalcitol]
inactive: 1 nM -3.06% | 8.33 nM -2.2% | 100 nM -0.09% | 833.33 nM 1.95% | 10000 nM 1.01%

CC1(C)[C@@H](O)CC[C@]2(C)[C@H]3C(=O)C=C4[C@@H]5C[C@@](C)(C(=O)O)CC[C@]5(C)CC[C@@]4(C)[C@]3(C)CC[C@@H]12 [enoxolone]
inactive: 1 nM -3.08% | 8.33 nM -3.58% | 100 nM -1.05% | 833.33 nM 2.65% | 10000 nM -0.55%

CSc1ccccc1OCC(O)CNC(C)C (stereo not given) [tiprenolol]
inactive: 1 nM -1.52% | 8.33 nM 2.58% | 100 nM -1.94% | 833.33 nM 0.37% | 10000 nM 3.9%

CO/N=C1\C[C@]2(C[C@@H]3C[C@@H](C/C=C(\C)C[C@@H](C)/C=C/C=C4\CO[C@@H]5[C@H](O)C(C)=C[C@@H](C(=O)O3)[C@]45O)O2)O[C@H](/C(C)=C/C(C)C)[C@H]1C [moxidectin]
inactive: 1 nM -5.37% | 8.33 nM -7.08% | 100 nM -3.57% | 833.33 nM -4.07% | 10000 nM 2.53%

COc1cc2c(cc1OC)[C@@]13CCN4CC5=CCO[C@H]6CC(=O)N2[C@H]1[C@H]6[C@H]5C[C@H]43 [brucine]
inactive: 1 nM 7.12% | 8.33 nM 1.25% | 100 nM 3.51% | 833.33 nM 2.71% | 10000 nM 0.47%

O=C(O)c1cc(=O)c2c(OCC(O)COc3cccc4oc(C(=O)O)cc(=O)c34)cccc2o1 [cromoglicic-acid]
inactive: 1 nM -0.6% | 8.33 nM -0.04% | 100 nM -1.5% | 833.33 nM 0.49% | 10000 nM -0.11%

CC(=O)N(C)c1cc(-c2ccnc3c(C(=O)c4cccs4)cnn23)ccc1F [lorediplon]
inactive: 1 nM 0.42% | 8.33 nM -0.41% | 100 nM 1.97% | 833.33 nM 1.05% | 10000 nM 1.78%

O=C1CCCN1CC#CCN1CCCC1 [oxotremorine-sesquifumarate]
inactive: 1 nM 0.81% | 8.33 nM 2.23% | 100 nM 4.01% | 833.33 nM 3.15% | 10000 nM 0.96%

Cc1cccc(/C=C/c2ccccc2)n1
inactive: 1 nM 3.85% | 8.33 nM -0.34% | 100 nM -0.78% | 833.33 nM -1.72% | 10000 nM -2.74%

O=C(CCBr)N1CC[N+]2(CC1)CC[N+]1(CCN(C(=O)CCBr)CC1)CC2 [spirobromin]
inactive: 1 nM -0.01% | 8.33 nM -0.86% | 100 nM -0.61% | 833.33 nM -2.75% | 10000 nM -3.3%

Oc1ccc(-c2c(-c3ccccc3)nn3c(C(F)(F)F)cc(C(F)(F)F)nc23)cc1
inactive: 1 nM 0.08% | 8.33 nM 0.21% | 100 nM -0.05% | 833.33 nM -1.7% | 10000 nM 11.9%

CNC(=O)c1ccc(Nc2ncc(C(F)(F)F)c(NCc3nccnc3N(C)S(C)(=O)=O)n2)cc1 [defactinib]
inactive: 1 nM -2.21% | 8.33 nM -4.25% | 100 nM -0.22% | 833.33 nM -2.59% | 10000 nM -4.28%

CC1(C)CCC(C)(C)c2cc(NC(=O)c3ccc(C(=O)O)cc3)ccc21 [tamibarotene]
inactive: 1 nM 4.56% | 8.33 nM 1.67% | 100 nM 1.5% | 833.33 nM 0.87% | 10000 nM 0.68%

Nc1nc(N)c(N=O)c(OCC2CCCCC2)n1
active: 10000 nM 18.5%
inactive: 1 nM -3.27% | 8.33 nM 3.73% | 100 nM 1.88% | 833.33 nM 5.81%

NC(=O)c1ncn([C@@H]2O[C@H](CO)[C@@H](O)[C@H]2O)c1O [mizoribine]
inactive: 1 nM -1.24% | 8.33 nM -0.82% | 100 nM 0.9% | 833.33 nM 0.29% | 10000 nM -1.77%

CC1(C)CC[C@]2(C(=O)O)CC[C@]3(C)[C@H](C(=O)C=C4[C@@]5(C)C=C(C#N)C(=O)C(C)(C)[C@@H]5CC[C@]43C)[C@@H]2C1 [bardoxolone]
inactive: 1 nM -1.22% | 8.33 nM -1.62% | 100 nM 2.92% | 833.33 nM 3.36%
active: 10000 nM 28.9%
